{"source": "PubChem BioAssay (Tox21)", "note": "Inconclusive results are not listed. Values without a mark were called inactive. Calls of active or inactive are those of the source. Calls follow the shape of the full dose curve. % is scaled to controls: 0 for no effect and ±100 for the full control effect.", "data": [{"experiment": "p53 small molecule agonists, cell-based qHTS assay with human liver microsomes (AID 1963577);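 also: p53 response element beta-lactamase reporter cells with liver microsomes plus NADPH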", "conditions": "HCT-116 p53RE-bla with human liver microsomes, ratio, 16 h; series mostly up to 66 µM; activation: at the top concentration", "how_it_was_run": "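p53RE-bla cells, 4,000/well, compound added after 5 h, with human liver microsomes 0.5 mg/mL and NADPH 0.5 mg/mL final; 16 h at 37 C, then LiveBLAzer 2 h RT, fluorescence.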", "values": [{"smiles": "CC(C)COC(=O)c1ccc(N)cc1", "activation": "0.449% [at 30.3 µM]"}, {"smiles": "CCCc1cc(C(N)=S)ccn1", "activation": "-1.51% [at 30.3 µM]"}, {"smiles": "O=C(O)c1ccco1", "activation": "9.37%"}, {"smiles": "CCc1cnc(C(=O)O)c(C(=O)O)c1", "activation": "-0.155%"}, {"smiles": "CC(C)(C)c1ccc(CCC=O)cc1", "activation": "-0.28%"}, {"smiles": "Nc1ccc(NCCO)c([N+](=O)[O-])c1", "activation": "-4.62%"}, {"smiles": "IC(I)I", "Potency": "inactive"}, {"smiles": "CC1=CCC(C(C)C)=CC1", "activation": "-0.719%"}, {"smiles": "CC[C@H]1CN2CCc3cc(OC)c(OC)cc3[C@@H]2C[C@@H]1C[C@H]1NCCc2cc(OC)c(OC)cc21", "Potency": "inactive"}, {"smiles": "CC(C)c1cccc(O)c1", "activation": "-3.63%"}, {"smiles": "CC(C)CC=O", "activation": "2.23%"}, {"smiles": "COc1cccc(OC)c1C(=O)N[C@@H]1C(=O)N2[C@@H]1SC(C)(C)[C@@H]2C(=O)O", "activation": "9.04% [at 30.3 µM]"}, {"smiles": "CC/C=C\\CC1=C(C)CCC1=O", "activation": "0.856%"}, {"smiles": "CCCC=O", "activation": "1.07%"}]}]}
